Screens from PubChem.
This is one part of a sample in which hits are shown more often than they occur.
HIV RNase H inh-1 – blocks HIV-1 RNase H cleavage of RNA/DNA duplex. RT-RNase H RNA/DNA duplex cleavage, fluorescence. AID 565. P04585. 1.9% of 65,000 active. inhibition, % at 10 µM; in the data active = inhibition above about 50%
HIV RNase H inh-2 – confirmation of HIV-1 reverse transcriptase RNase H inhibitors; inhibition, % at 10 µM; 39% of 1,000 active; Recombinant RT RNase H, fluorescent RNA/DNA duplex cleavage; shares compounds with HIV RNase H inh-1; in the data active = inhibition above about 48%
A number is an active result; - = inactive; ? = inconclusive.

SMILES	HIV RNase H inh-1	others
O=C(COC(=O)C1COc2ccccc2O1)NC(=O)NC1CCCC1 (configuration not stated)	-
CC(C)=CCCC(C)NC(=O)NC1CCCCC1 (configuration not stated)	-
COC(=O)C1=C(C)N2C(=O)CSC2=NC1c1ccc2c(c1)OCO2 (configuration not stated)	-
CCC(=O)N1CCN(CCN=Cc2c(O)n(C3CCCCC3)c(=O)n(C3CCCCC3)c2=O)CC1	-
CCOc1ccc(C2c3c(oc4ccccc4c3=O)C(=O)N2c2ccccn2)cc1OC (configuration not stated)	-
Cc1cc(C)nc(Nc2ccc(N3CCOCC3)cc2)n1	-
O=C(c1ccco1)N1CCN(C(=O)c2cc(-c3ccccn3)nc3ccccc23)CC1	-
O=C1CC(N2CCSCC2)C(=O)N1CCc1ccccc1 (configuration not stated)	-
O=C(NCCc1ccccc1)c1c(O)c2cccc3c2n(c1=O)CC3	73.6	HIV RNase H inh-2=83.9
NC(=O)CSc1nc(-c2ccccc2Cl)ns1	-
Cc1cc(NC(=O)COC(=O)C(Nc2ccc(C(F)(F)F)cc2Cl)C(C)C)no1 (configuration not stated)	-
COc1ccc(C2=NO[C@@H]3C(=O)N(c4ccc(C)cc4C)C(=O)[C@H]23)cc1OC	54.3	HIV RNase H inh-2=-
CS/C(=N\S(=O)(=O)c1ccc(N)cc1)NS(=O)(=O)c1cccs1	-
CCCC(C)C(=O)Nc1nnc(C)s1 (configuration not stated)	-
CCNC(=O)[C@@H]1CCCN1C(=O)[C@H](CCCN=C(N)N)NC(=O)[C@H](CC(C)C)NC(=O)[C@@H](CC(C)C)NC(=O)[C@H](Cc1ccc(O)cc1)NC(=O)[C@H](CO)NC(=O)[C@H](Cc1c[nH]c2ccccc12)NC(=O)[C@H](Cc1cnc[nH]1)NC(=O)[C@@H]1CCC(=O)N1	-
CCOC(=O)CSC(C)C(=O)Nc1nnc(C(C)C)s1 (configuration not stated)	-
C=CCOc1ccccc1/C=c1\sc2nc(=O)c(C)nn2c1=O	-
CC1=CS/C(=C(/C#N)C(=O)N2CCCCC2)N1c1ccccc1	-
Nc1c(C(=O)Nc2ccccc2)sc2nc(-c3ccco3)ccc12	87	HIV RNase H inh-2=-
CCC(C)(C(=O)NC1CCCCC1)N(C(=O)C1CCC(=O)N1)c1ccc(C)cc1 (configuration not stated)	-
O=C(O)CCCCCCC1C(=O)NC(=O)N1CCC(O)C1CCCCC1 (configuration not stated)	-
CC(C)c1nnc(NC(=O)c2c(O)c3cccc4c3n(c2=O)CCC4)s1	77.2	HIV RNase H inh-2=73.0
CC(C)Oc1ccc(-c2nn(-c3ccccc3)cc2/C=c2\sc3ncnn3c2=O)cc1	70.2	HIV RNase H inh-2=?
O=C(CSc1nnnn1-c1ccc2c(c1)OCCO2)Nc1nc2c(s1)CCCC2	-
Cc1cccc(OCC(=O)Nc2cccc(-c3nnc(-c4ccccc4)o3)c2)c1C	71	HIV RNase H inh-2=66
SMILES	HIV RNase H inh-1	others
S=C(c1ccc(-c2cccc(Cl)c2)o1)N1CCOCC1	85	HIV RNase H inh-2=-
CSCCC(NC(=O)c1ccco1)C(=O)O (configuration not stated)	-
c1c2c(cc3sc(N4CCOCC4)nc13)OCO2	72	HIV RNase H inh-2=62
CCCCCCNC(=O)C(C(=O)OCC)C1CCCCC1 (configuration not stated)	-
COc1ccc(CNC(=O)c2c(O)c3cccc4c3n(c2=O)CCC4)cc1	-
Cc1ccc2c(c1C)NC(C)CC2C (configuration not stated)	-
CSc1nnc(-c2ccccc2)o1	-
CCN(CC)S(=O)(=O)c1ccc2oc(SCC3CN=C(c4ccc(OC)cc4)S3)nc2c1 (configuration not stated)	59	HIV RNase H inh-2=-
COc1ccc(C2C=C(c3ccc(Cl)cc3)Nc3nc(NC(C)=O)nn32)cc1 (configuration not stated)	56	HIV RNase H inh-2=-
CCCCOc1ccc(/C(N)=N/O)cc1	-
Cn1c(=O)c2cc(S(=O)(=O)N3CCOCC3)ccc2n(C)c1=O	-
Cc1ccc(OCC(=O)Nc2cccc(-c3nnc(-c4ccccc4)o3)c2)cc1	-
O=c1c2ccccc2[se]n1-c1ccccc1	94	HIV RNase H inh-2=67
Cc1ccc(S(=O)(=O)CCc2nnc(NC(=O)C3CCCO3)s2)cc1 (configuration not stated)	-
COc1cccc(-c2nnc(NC(=O)c3ccc(S(=O)(=O)N4CCOCC4)cc3)o2)c1	-
O=C(CSc1nnnn1-c1ccccc1)N1CCc2ccccc21	-
Cc1nn(-c2ccccc2)c2nc(-c3ccco3)cc(C(=O)O)c12	-
COc1cccc(OCC(O)CO)c1 (configuration not stated)	-
O=C(c1ccc2nc(N3CCOCC3)sc2c1)N1CCCC1	-
COC(=O)/C(C#N)=C1/SC=C(C)N1c1ccccc1	-
Cc1nn(-c2ccccc2)c2sc(C(=O)C(C#N)c3ccccn3)cc12 (configuration not stated)	-
COc1cc(S(=O)(=O)N(C)C)ccc1F	-
COc1ccc(NC(=O)c2cnc3ccccn3c2=O)cc1OC	-
CC(C)Oc1ccc(C2c3c(oc4ccccc4c3=O)C(=O)N2CCCN2CCOCC2)cc1 (configuration not stated)	-
O=C(Nc1ccc(Nc2ccccc2)cc1)c1ccco1	-
SMILES	HIV RNase H inh-1	others
CCCn1nnnc1SCC(=O)Nc1ccc(F)cc1	-
Cc1sc(-n2c(C)cc(/C=N/n3cnnc3)c2C)c(C#N)c1C	78	HIV RNase H inh-2=69
CCOC(=O)NCCc1c(C)nc2c(c(C)nn2C(C)(C)C)c1C	-
Cc1[nH]c2ccc(CNS(=O)(=O)c3ccc(S(=O)(=O)N4CCOCC4)cc3)cc2c1C	-
C/C=C/Cn1c(SCc2ccc(C)cc2)nc2c1c(=O)[nH]c(=O)n2C	-
CC(C)c1nc(SCC(=O)NCc2ccc3c(c2)OCO3)c2c(=O)n(C)c(=O)n(C)c2n1	-
O=C(Nc1nnc(C2CC2)o1)c1ccc(S(=O)(=O)N2CCCc3ccccc32)cc1	-
CCN(CC)CCn1c2ccccc2c2nc(C)sc21	-
Cc1ccc(C(=O)NCC(=O)OCC(=O)c2c(N)n(C)c(=O)n(C)c2=O)s1	-
COc1ccc(Cn2nnnc2C(c2ccccc2OC)N2CCC(C(N)=O)CC2)cc1 (configuration not stated)	-
CCOC(=O)c1sc(NC(=O)CSc2n[nH]c(-c3ccccc3)n2)c(C#N)c1C	83	HIV RNase H inh-2=62
O=C(COC(=O)c1ccco1)Nc1ccccc1	-
c1ccc(-n2nnc3c(N4CCOCC4)ncnc32)cc1	67	HIV RNase H inh-2=-
COc1ccccc1NC(=O)c1oc2ccccc2c1NC(=O)c1ccco1	-
COC(=O)C1CCCN1C(=O)C1CCCN1C(=O)CNC(=O)OCc1ccccc1 (configuration not stated)	-
COc1ccc(Cn2nnnc2C(c2ccc(C)cc2)N2CCN(C3CCCC3)CC2)cc1 (configuration not stated)	-
OCCN(CCO)c1ncnc2c1sc1nc(N3CCOCC3)c3c(c12)CCCC3	-
O=C(NCCCN1CCCC1=O)c1cccc(C(F)(F)F)c1	-
COc1ccc(CNC(=O)C2CCCN(S(=O)(=O)c3cnc[nH]3)C2)cc1 (configuration not stated)	-
COC(=O)CSc1nnc(CNC(=O)c2cccs2)n1-c1cc(OC)ccc1OC	-
N#CCCN1CCN(C(=S)c2ccc(-c3cccc(Cl)c3)o2)CC1	-
COc1ccc(OC)c(NS(=O)(=O)Cc2ccccc2)c1	77.2	HIV RNase H inh-2=?
CCOC(=O)N1CCN(C2=NC3(CCCCC3)C(C#N)C(=O)N2)CC1 (configuration not stated)	-
Oc1ccccc1C(=S)N1CCCCCC1	-
Cc1cnc(C(=O)Nc2ccc(F)c(F)c2)cn1	51	HIV RNase H inh-2=-
O=C(CCn1cccc1)NCCc1ccc(Cl)cc1	-
COc1ccc2c(c1)CCc1c(C(=O)NC3CCCCC3)noc1-2	-
O=C1CC(c2nc3ccccc3[nH]2)CN1c1ccccc1F (configuration not stated)	63	HIV RNase H inh-2=-
Cc1cnc(C(=O)Nc2ccc3c(c2)CCC3)cn1	-
CC(C)c1[nH]nc2c1C(Cc1ccccc1)C(C#N)=C(N)O2 (configuration not stated)	-
